Reference: ChEMBL document CHEMBL1961873, “Compounds: GSK PKIS; Assays: Nanosyn kinase panel” (2012)

What was measured:
[1] = molecular target: Death-associated protein kinase 1 (Homo sapiens) (UniProt P53355); conditions: at 1 µM;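 further: each value is a mean inhibition figure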
[2] = molecular target: T1, Serine/threonine-protein kinase DCLK2 (Homo sapiens) (UniProt Q8N568); conditions: at 0.1 µM
T1 sequence (whole entry): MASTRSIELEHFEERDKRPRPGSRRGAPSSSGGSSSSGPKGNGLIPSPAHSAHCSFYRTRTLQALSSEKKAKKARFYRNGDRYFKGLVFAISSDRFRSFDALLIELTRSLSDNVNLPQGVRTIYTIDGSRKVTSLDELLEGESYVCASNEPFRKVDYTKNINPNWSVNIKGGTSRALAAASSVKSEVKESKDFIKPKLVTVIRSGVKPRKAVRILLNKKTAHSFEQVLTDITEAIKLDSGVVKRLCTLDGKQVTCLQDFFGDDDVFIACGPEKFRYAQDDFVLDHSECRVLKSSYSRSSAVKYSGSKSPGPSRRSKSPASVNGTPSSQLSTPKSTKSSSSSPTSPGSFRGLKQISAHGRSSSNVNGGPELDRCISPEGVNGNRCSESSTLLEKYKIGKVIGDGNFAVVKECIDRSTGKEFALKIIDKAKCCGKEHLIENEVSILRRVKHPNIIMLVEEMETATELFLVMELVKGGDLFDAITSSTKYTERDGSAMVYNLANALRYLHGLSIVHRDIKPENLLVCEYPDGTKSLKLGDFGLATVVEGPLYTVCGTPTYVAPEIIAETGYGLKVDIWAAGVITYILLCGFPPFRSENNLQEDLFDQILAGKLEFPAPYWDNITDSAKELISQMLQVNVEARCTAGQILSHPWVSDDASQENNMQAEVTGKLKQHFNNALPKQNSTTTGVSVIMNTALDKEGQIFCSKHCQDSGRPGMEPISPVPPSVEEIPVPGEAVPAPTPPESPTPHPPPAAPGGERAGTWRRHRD

[3] = molecular target: T1, Serine/threonine-protein kinase DCLK2 (Homo sapiens); conditions: at 1 µM
[4] = molecular target: MAP kinase-activated protein kinase 2 (Homo sapiens) (UniProt P49137); conditions: at 0.1 µM
Chain of MAP kinase-activated protein kinase 2 (Homo sapiens) (P49137 whole entry, looked up): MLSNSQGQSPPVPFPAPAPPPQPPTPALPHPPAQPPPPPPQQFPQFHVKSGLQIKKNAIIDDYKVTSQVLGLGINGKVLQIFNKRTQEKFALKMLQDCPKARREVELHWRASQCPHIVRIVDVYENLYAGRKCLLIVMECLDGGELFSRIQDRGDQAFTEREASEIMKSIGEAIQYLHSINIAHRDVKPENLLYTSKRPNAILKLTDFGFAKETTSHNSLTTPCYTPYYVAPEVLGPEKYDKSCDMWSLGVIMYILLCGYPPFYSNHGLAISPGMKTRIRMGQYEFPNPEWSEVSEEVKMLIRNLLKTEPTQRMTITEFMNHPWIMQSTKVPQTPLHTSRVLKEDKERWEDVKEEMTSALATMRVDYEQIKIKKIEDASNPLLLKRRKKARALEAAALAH

[5] = molecular target: MAP kinase-activated protein kinase 2 (Homo sapiens) (UniProt P49137); conditions: at 1 µM
[6] = molecular target: MAP kinase-activated protein kinase 3 (Homo sapiens) (UniProt Q16644); conditions: at 0.1 µM
Chain of MAP kinase-activated protein kinase 3 (Homo sapiens) (Q16644 whole entry, looked up): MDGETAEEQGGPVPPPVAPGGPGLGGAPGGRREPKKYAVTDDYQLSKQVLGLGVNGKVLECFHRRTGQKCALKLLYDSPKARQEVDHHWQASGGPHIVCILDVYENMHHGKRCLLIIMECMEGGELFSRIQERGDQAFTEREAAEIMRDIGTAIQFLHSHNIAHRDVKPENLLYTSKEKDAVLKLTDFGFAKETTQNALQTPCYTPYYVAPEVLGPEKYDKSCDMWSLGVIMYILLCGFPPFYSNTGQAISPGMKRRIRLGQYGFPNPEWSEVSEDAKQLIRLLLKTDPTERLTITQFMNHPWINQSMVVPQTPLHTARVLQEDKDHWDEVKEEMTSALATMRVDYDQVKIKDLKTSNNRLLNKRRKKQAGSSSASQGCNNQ

[7] = molecular target: MAP kinase-activated protein kinase 3 (Homo sapiens) (UniProt Q16644); conditions: at 1 µM
[8] = molecular target: Serine/threonine-protein kinase MARK1 (Homo sapiens) (UniProt Q9P0L2); conditions: at 0.1 µM
Chain of Serine/threonine-protein kinase MARK1 (Homo sapiens) (Q9P0L2 whole entry, looked up): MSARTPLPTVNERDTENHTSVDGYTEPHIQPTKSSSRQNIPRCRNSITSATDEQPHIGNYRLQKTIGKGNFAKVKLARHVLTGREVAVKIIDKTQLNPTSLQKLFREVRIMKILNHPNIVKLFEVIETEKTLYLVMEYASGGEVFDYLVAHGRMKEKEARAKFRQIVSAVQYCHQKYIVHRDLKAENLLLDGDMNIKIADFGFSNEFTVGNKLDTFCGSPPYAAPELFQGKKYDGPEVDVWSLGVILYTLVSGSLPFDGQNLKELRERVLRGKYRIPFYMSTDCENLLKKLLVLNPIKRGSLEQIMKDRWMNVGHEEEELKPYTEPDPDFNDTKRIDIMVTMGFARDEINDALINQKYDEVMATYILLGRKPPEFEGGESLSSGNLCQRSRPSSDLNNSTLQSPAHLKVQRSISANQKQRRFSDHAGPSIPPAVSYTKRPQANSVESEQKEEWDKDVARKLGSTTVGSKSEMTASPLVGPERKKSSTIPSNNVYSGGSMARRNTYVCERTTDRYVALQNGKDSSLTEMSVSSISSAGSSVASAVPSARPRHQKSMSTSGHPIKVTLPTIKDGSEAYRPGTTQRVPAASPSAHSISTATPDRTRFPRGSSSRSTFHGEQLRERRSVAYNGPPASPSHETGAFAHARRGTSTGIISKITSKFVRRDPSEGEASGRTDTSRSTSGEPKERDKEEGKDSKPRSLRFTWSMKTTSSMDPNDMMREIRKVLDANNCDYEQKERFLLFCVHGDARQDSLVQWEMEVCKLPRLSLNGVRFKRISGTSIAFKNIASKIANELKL

[9] = molecular target: Serine/threonine-protein kinase MARK1 (Homo sapiens) (UniProt Q9P0L2); conditions: at 1 µM
[10] = molecular target: MAP/microtubule affinity-regulating kinase 3 (Homo sapiens) (UniProt P27448); conditions: at 0.1 µM
Chain of MAP/microtubule affinity-regulating kinase 3 (Homo sapiens) (P27448 whole entry, looked up): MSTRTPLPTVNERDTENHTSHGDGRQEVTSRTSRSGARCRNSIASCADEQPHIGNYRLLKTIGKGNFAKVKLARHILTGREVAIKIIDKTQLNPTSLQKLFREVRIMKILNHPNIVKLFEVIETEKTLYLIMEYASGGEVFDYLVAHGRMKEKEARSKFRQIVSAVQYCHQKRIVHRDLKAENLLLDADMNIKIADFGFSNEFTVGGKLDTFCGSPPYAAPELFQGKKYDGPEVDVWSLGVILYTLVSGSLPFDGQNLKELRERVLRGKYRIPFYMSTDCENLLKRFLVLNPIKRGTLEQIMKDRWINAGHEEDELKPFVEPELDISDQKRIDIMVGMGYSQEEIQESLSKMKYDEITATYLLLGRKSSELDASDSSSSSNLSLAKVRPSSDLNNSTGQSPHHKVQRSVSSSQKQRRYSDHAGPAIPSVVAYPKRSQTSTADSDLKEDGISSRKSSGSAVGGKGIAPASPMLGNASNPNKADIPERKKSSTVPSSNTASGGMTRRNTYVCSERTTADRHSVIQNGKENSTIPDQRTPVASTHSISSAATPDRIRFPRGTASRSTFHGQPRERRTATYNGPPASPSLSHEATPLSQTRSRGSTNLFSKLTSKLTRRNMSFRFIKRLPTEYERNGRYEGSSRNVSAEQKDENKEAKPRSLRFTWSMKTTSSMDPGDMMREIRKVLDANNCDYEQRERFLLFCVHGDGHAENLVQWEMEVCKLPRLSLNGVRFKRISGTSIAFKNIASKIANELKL

[11] = molecular target: MAP/microtubule affinity-regulating kinase 3 (Homo sapiens) (UniProt P27448); conditions: at 1 µM
[12] = molecular target: T2, MAP/microtubule affinity-regulating kinase 4 (Homo sapiens) (UniProt Q96L34); conditions: at 0.1 µM
T2 sequence (whole entry): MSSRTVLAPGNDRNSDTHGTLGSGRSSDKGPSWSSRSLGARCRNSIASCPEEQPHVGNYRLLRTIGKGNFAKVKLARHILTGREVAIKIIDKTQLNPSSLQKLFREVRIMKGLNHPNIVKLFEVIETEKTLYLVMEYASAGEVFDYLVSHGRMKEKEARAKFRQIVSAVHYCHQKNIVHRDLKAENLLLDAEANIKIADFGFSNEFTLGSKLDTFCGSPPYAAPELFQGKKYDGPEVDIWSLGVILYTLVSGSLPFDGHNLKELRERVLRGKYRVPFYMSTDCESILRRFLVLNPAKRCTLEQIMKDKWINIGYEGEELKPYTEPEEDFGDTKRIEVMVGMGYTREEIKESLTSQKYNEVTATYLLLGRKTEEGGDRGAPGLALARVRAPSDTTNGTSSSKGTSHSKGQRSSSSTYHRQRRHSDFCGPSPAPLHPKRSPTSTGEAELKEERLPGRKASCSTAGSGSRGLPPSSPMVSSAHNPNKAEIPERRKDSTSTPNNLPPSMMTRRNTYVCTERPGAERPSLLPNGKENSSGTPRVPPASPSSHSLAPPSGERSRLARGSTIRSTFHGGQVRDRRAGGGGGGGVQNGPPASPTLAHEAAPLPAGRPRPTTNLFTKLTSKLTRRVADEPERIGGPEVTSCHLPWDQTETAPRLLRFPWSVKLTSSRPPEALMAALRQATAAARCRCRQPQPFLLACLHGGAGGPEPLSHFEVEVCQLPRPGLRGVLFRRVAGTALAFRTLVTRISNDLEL

[13] = molecular target: T2, MAP/microtubule affinity-regulating kinase 4 (Homo sapiens); conditions: at 1 µM
[14] = molecular target: Maternal embryonic leucine zipper kinase (Homo sapiens) (UniProt Q14680); conditions: at 0.1 µM
[15] = molecular target: Maternal embryonic leucine zipper kinase (Homo sapiens) (UniProt Q14680); conditions: at 1 µM
[16] = molecular target: MAP kinase-interacting serine/threonine-protein kinase 1 (Homo sapiens) (UniProt Q9BUB5); conditions: at 0.1 µM
[17] = molecular target: MAP kinase-interacting serine/threonine-protein kinase 1 (Homo sapiens) (UniProt Q9BUB5); conditions: at 1 µM
[18] = molecular target: MAP kinase-interacting serine/threonine-protein kinase 2 (Homo sapiens) (UniProt Q9HBH9); conditions: at 0.1 µM
Chain of MAP kinase-interacting serine/threonine-protein kinase 2 (Homo sapiens) (Q9HBH9 whole entry, looked up): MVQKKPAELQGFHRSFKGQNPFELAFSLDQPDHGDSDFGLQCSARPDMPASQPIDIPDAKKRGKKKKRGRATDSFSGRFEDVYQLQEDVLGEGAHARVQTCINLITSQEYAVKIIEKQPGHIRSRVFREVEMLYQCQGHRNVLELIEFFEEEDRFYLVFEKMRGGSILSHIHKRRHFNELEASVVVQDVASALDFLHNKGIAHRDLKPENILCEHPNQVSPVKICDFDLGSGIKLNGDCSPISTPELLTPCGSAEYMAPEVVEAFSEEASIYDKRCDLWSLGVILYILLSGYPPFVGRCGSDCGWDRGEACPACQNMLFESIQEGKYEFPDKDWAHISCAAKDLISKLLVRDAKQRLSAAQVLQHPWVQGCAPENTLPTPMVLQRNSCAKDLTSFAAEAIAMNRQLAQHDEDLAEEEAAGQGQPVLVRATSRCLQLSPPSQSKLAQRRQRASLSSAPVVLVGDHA

[19] = molecular target: MAP kinase-interacting serine/threonine-protein kinase 2 (Homo sapiens) (UniProt Q9HBH9); conditions: at 1 µM
[20] = molecular target: Serine/threonine-protein kinase MARK2 (Homo sapiens) (UniProt Q7KZI7); conditions: at 0.1 µM;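 further: mean percent inhibition of PAR-1Balpha kinase activity, reported from the GSK PKIS screen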
Chain of Serine/threonine-protein kinase MARK2 (Homo sapiens) (Q7KZI7 whole entry): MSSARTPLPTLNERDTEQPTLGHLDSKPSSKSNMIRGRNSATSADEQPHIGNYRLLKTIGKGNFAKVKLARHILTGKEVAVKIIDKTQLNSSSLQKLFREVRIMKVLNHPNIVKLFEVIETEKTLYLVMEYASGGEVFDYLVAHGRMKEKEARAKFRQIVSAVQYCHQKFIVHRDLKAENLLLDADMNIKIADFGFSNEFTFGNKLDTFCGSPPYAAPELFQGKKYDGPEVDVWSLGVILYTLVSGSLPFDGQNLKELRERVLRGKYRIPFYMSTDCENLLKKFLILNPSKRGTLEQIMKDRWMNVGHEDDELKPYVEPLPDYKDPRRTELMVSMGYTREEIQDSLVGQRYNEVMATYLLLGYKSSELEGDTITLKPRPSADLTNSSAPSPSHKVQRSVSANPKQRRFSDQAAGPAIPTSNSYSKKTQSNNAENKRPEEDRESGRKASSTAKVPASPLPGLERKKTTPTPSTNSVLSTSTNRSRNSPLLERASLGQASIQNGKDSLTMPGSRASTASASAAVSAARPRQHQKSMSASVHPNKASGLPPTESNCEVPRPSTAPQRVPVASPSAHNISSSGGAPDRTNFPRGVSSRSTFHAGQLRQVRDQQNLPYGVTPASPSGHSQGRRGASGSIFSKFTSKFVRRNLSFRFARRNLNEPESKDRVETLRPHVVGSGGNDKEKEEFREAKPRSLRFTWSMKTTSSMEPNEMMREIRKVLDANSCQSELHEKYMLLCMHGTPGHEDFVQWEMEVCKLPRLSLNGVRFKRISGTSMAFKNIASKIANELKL

Chain of Death-associated protein kinase 1 (Homo sapiens) (P53355 whole entry, looked up): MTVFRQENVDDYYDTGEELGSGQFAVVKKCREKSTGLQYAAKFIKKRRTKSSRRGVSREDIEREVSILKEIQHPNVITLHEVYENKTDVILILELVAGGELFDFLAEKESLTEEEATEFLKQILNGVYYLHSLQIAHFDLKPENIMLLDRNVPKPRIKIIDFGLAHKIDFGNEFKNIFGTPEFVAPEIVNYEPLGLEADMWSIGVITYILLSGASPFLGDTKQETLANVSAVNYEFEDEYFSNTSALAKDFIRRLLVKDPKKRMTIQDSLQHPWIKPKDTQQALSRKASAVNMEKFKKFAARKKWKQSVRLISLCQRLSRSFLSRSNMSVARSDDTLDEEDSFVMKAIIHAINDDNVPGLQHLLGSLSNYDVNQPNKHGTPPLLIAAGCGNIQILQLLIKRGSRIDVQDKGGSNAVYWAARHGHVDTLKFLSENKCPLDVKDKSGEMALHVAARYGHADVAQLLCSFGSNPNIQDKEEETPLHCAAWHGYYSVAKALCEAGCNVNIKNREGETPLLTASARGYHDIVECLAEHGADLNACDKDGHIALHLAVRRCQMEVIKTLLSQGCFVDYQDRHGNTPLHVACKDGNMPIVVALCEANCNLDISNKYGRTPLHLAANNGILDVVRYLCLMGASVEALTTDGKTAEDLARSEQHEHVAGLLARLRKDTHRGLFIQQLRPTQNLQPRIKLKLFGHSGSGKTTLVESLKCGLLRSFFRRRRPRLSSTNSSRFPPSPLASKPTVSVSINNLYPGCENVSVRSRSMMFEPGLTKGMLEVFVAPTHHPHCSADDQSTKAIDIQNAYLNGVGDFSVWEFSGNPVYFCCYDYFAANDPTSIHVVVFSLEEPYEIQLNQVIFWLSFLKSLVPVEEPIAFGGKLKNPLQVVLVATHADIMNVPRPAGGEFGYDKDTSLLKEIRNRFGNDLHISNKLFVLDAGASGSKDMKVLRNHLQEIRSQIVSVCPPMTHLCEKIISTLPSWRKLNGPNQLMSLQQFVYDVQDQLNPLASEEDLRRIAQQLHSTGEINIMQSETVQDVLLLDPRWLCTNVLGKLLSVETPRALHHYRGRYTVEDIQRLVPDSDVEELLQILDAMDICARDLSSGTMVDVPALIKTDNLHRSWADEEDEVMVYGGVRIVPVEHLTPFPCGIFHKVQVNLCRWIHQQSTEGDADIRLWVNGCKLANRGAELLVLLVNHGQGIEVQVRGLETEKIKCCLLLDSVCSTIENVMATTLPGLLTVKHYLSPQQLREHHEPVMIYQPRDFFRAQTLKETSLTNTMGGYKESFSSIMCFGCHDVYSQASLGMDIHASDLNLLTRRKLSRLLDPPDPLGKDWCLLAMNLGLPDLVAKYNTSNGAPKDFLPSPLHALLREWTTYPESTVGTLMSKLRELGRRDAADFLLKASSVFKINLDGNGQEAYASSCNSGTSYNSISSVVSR

SMILES	inhibition [1] [%]	inhibition [2] [%]	inhibition [3] [%]	inhibition [4] [%]	inhibition [5] [%]	inhibition [6] [%]	inhibition [7] [%]	inhibition [8] [%]	inhibition [9] [%]	inhibition [10] [%]	inhibition [11] [%]	inhibition [12] [%]	inhibition [13] [%]	inhibition [14] [%]	inhibition [15] [%]	inhibition [16] [%]	inhibition [17] [%]	inhibition [18] [%]	inhibition [19] [%]	inhibition [20] [%]
O=C(Nc1n[nH]c2cc(-c3ccc(F)cc3)ccc12)C1CC1	9.97	1.56	0.81	4.23	4.01	9.47	8.99	3.81	5.7	2.03	4.76	2	3.26	4.84	8.01	4.85	25.8	1.37	7.23	1.15
COC(=O)Nc1nc2ccc(Oc3ccc(NC(=O)Nc4cccc(Cl)c4)cc3)cc2[nH]1	-0.2	-0.66	0.75	-0.07	-0.56	3.71	4.53	0.33	2.88	0.27	-0.32	-0.16	0.01	1.24	-2.93	1.78	4.14	-1.23	0.19	-0.4
CCOc1ccc2c(-c3ccnc(Nc4cccc(C(F)(F)F)c4)n3)cnn2n1	1.54	1.21	3.6	0.79	-0.24	2.73	1.86	2.43	3.98	1.6	0.96	1.1	1.8	1.46	3.63	2.65	4.31	-0.81	3.49	0.02
COc1cc(N2CCN(C(C)C)CC2)ccc1Nc1nc(Nc2ccc(F)cc2C(N)=O)c2cc[nH]c2n1	46	-0.62	8.47	0.94	5.03	3.04	7.11	7.7	47.7	12.3	67.4	4.23	37.8	18	78.3	0.9	1.83	1.81	8.99	5.75
CC(=O)NCc1cccc(C#Cc2cncnc2Nc2ccc(OCc3cccc(F)c3)c(Cl)c2)c1	-8.59	1.43	6.49	-2.58	-3.05	-4.92	-5.42	1.88	2.89	1.71	1.66	2.33	3.13	0.79	2.93	3.79	32.1	2.64	11.8	0.37
NC(=O)c1sc(-n2cnc3ccc(C(F)(F)F)cc32)cc1OCc1ccccc1Br	-0.59	0.84	-0.41	1.86	0.94	4.27	4.34	2.69	4.02	0.94	11.5	1.2	2.56	2.87	7.71	2.89	5.77	1.04	3.71	-0.38
COc1ccc2c(-c3ccnc(Nc4cccc(OC(F)(F)F)c4)n3)cnn2n1	5.37	0.72	0.97	2.32	2.88	4.5	5.2	2.92	6.68	0.91	6.67	1.08	3.99	1.72	11.1	3.13	9.47	2.32	8.78	-0.54
c1cc(-c2cnn3nc(N4CCOCC4)ccc23)nc(NC2CC2)n1	3.38	-0.25	-2.52	1.29	1.97	5.27	6.31	3.55	10.3	4.76	12.9	1.01	5.05	8.27	43.9	4.33	19.8	7.65	42.5	0.85
COc1cc(Nc2nccc(Nc3ccc4c(C)n[nH]c4c3)n2)cc(OC)c1OC	2.65	-0.29	2.5	0.91	0.86	1.05	1.36	2.59	8.82	3.33	9.39	1.78	8	3.21	8.73	2.01	13.5	2.68	19.2	1.57
